# ± gives the standard deviation.
# T1: HaloTag-ATRX ADD domain (163-292)
# T1 chain: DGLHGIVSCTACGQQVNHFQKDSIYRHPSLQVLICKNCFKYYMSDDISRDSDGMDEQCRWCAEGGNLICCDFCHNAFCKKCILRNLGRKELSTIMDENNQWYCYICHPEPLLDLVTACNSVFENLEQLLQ
# Columns and labels:
# Experiment in all cases: peptide microarray binding signal (635 nm), min-max normalized on array (fraction of array maximum); higher = stronger binding
# [1] = target: T1, HaloTag-ATRX ADD domain (163-292)
# In short: (§1)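 Within each library, mean intensities of triplicate spots were min-max scaled to give the binding signal. The spots were histone 13-mer peptide–cellulose conjugates on nitrocellulose with a Cy3 tracer, blocked overnight at 4°C. They were then probed for 1 h at 4°C using biotin-labelled HaloTag reader fusions (10 nM to 1 μM) with streptavidin-Alexa Fluor 647 or rabbit histone antibodies (1:10,000 to 1:2,000) with anti-rabbit Alexa 647, and scanned at 635 nm for signal and 532 nm for misprints on an Axon GenePix 4000B.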
# [2] = target: HaloTag-ING2 PHD (mouse Ing2 200-280)
# In short: as §1
# [3] = target: anti-H3K4me3 antibody ab8580
# In short: as §1
# [4] = target: anti-H3K9me3 antibody ab8898
# In short: as §1
# [5] = peptide region: H3 20-32, peptide modifications: H3K23ac, binder concentration: 1:2,000 dilution
# [6] = peptide region: H3 20-32, peptide modifications: H3K23ac, binder concentration: 1:10,000 dilution
# [7] = peptide region: H3 11-23, peptide modifications: H3R17me2s H3K18me3, binder concentration: 1:2,000 dilution
# [8] = peptide region: H3 11-23, peptide modifications: H3R17me2s H3K18me3, binder concentration: 1:10,000 dilution
# [9] = peptide region: H3 20-32, peptide modifications: H3K23me1 H3K27me1, binder concentration: 1:2,000 dilution
# [10] = peptide region: H3 20-32, peptide modifications: H3K23me1 H3K27me1, binder concentration: 1:10,000 dilution
# [11] = peptide region: H3 11-23, peptide modifications: H3R17me2s H3K18ac, binder concentration: 1:2,000 dilution
# [12] = peptide region: H3 11-23, peptide modifications: H3R17me2s H3K18ac, binder concentration: 1:10,000 dilution
# [13] = peptide region: H3 11-23, peptide modifications: H3R17me2a H3K18me3, binder concentration: 1:2,000 dilution
# [14] = peptide region: H3 11-23, peptide modifications: H3R17me2a H3K18me3, binder concentration: 1:10,000 dilution
# [15] = peptide region: H3 11-23, peptide modifications: H3R17me2a H3K18me2, binder concentration: 1:2,000 dilution
# [16] = peptide region: H3 11-23, peptide modifications: H3R17me2a H3K18me2, binder concentration: 1:10,000 dilution
# [17] = peptide region: H3 20-32, binder concentration: 1:2,000 dilution
# [18] = peptide region: H3 20-32, binder concentration: 1:10,000 dilution
# [19] = peptide region: H3 11-23, peptide modifications: H3R17me2a H3K18me1, binder concentration: 1:2,000 dilution
# [20] = peptide region: H3 11-23, peptide modifications: H3R17me2a H3K18me1, binder concentration: 1:10,000 dilution
# [21] = peptide region: H3 20-32, peptide modifications: H3K23ac H3K27me2, binder concentration: 1:2,000 dilution
# [22] = peptide region: H3 20-32, peptide modifications: H3K23ac H3K27me2, binder concentration: 1:10,000 dilution
# [23] = peptide region: H3 20-32, peptide modifications: H3K23me1 H3K27me2, binder concentration: 1:2,000 dilution
# [24] = peptide region: H3 20-32, peptide modifications: H3K23me1 H3K27me2, binder concentration: 1:10,000 dilution
binder,measurement,setting,value
LATKAARKSAPAT [H3 20-32 L A T Kac A A R K S A P A T],peptide microarray binding signal,"[1]; peptide region: H3 20-32, peptide modifications: H3K23ac, binder concentration: 50 nM",0.00514 ± 8.6e-05
same,peptide microarray binding signal,"[1]; peptide region: H3 20-32, peptide modifications: H3K23ac, binder concentration: 500 nM",0.00843 ± 0.00057
same,peptide microarray binding signal,"[2]; peptide region: H3 20-32, peptide modifications: H3K23ac, binder concentration: 10 nM",0.0139 ± 0.0003
same,peptide microarray binding signal,"[2]; peptide region: H3 20-32, peptide modifications: H3K23ac, binder concentration: 100 nM",0.021 ± 0.00086
same,peptide microarray binding signal,[3]; [5],0.00479 ± 0.00097
same,peptide microarray binding signal,[3]; [6],0.00388 ± 0.00011
same,peptide microarray binding signal,[4]; [5],0.002703 ± 1.4e-05
same,peptide microarray binding signal,[4]; [6],0.00265 ± 8.4e-05
TGGKAPRKQLATK [H3 11-23 T G G K A P Rme2s Kme3 Q L A T K],peptide microarray binding signal,"[1]; peptide region: H3 11-23, peptide modifications: H3R17me2s H3K18me3, binder concentration: 50 nM",0.00476 ± 0.00011
same,peptide microarray binding signal,"[1]; peptide region: H3 11-23, peptide modifications: H3R17me2s H3K18me3, binder concentration: 500 nM",0.00814 ± 0.00026
same,peptide microarray binding signal,"[2]; peptide region: H3 11-23, peptide modifications: H3R17me2s H3K18me3, binder concentration: 10 nM",0.0107 ± 0.0017
same,peptide microarray binding signal,"[2]; peptide region: H3 11-23, peptide modifications: H3R17me2s H3K18me3, binder concentration: 100 nM",0.0204 ± 0.0049
same,peptide microarray binding signal,[3]; [7],0.0681 ± 0.028
same,peptide microarray binding signal,[3]; [8],0.0469 ± 0.0085
same,peptide microarray binding signal,[4]; [7],0.0662 ± 0.01
same,peptide microarray binding signal,[4]; [8],0.0267 ± 0.0059
LATKAARKSAPAT [H3 20-32 L A T Kme A A R Kme S A P A T],peptide microarray binding signal,"[1]; peptide region: H3 20-32, peptide modifications: H3K23me1 H3K27me1, binder concentration: 50 nM",0.00404 ± 0.00027
same,peptide microarray binding signal,"[1]; peptide region: H3 20-32, peptide modifications: H3K23me1 H3K27me1, binder concentration: 500 nM",0.00976 ± 0.00044
same,peptide microarray binding signal,"[2]; peptide region: H3 20-32, peptide modifications: H3K23me1 H3K27me1, binder concentration: 10 nM",0.015 ± 0.00066
same,peptide microarray binding signal,"[2]; peptide region: H3 20-32, peptide modifications: H3K23me1 H3K27me1, binder concentration: 100 nM",0.0215 ± 0.0021
same,peptide microarray binding signal,[3]; [9],0.0102 ± 0.0036
same,peptide microarray binding signal,[3]; [10],0.01 ± 0.00092
same,peptide microarray binding signal,[4]; [9],0.00488 ± 0.00067
same,peptide microarray binding signal,[4]; [10],0.0045 ± 0.00019
TGGKAPRKQLATK [H3 11-23 T G G K A P Rme2s Kac Q L A T K],peptide microarray binding signal,"[1]; peptide region: H3 11-23, peptide modifications: H3R17me2s H3K18ac, binder concentration: 50 nM",0.00658 ± 0.00084
same,peptide microarray binding signal,"[1]; peptide region: H3 11-23, peptide modifications: H3R17me2s H3K18ac, binder concentration: 500 nM",0.0081 ± 0.0003
same,peptide microarray binding signal,"[2]; peptide region: H3 11-23, peptide modifications: H3R17me2s H3K18ac, binder concentration: 10 nM",0.00776 ± 0.00012
same,peptide microarray binding signal,"[2]; peptide region: H3 11-23, peptide modifications: H3R17me2s H3K18ac, binder concentration: 100 nM",0.0133 ± 0.00095
same,peptide microarray binding signal,[3]; [11],0.00415 ± 0.00025
same,peptide microarray binding signal,[3]; [12],0.00468 ± 0.00016
same,peptide microarray binding signal,[4]; [11],0.00156 ± 4.6e-05
same,peptide microarray binding signal,[4]; [12],0.001441 ± 1.4e-05
TGGKAPRKQLATK [H3 11-23 T G G K A P Rme2a Kme3 Q L A T K],peptide microarray binding signal,"[1]; peptide region: H3 11-23, peptide modifications: H3R17me2a H3K18me3, binder concentration: 50 nM",0.0133 ± 0.00073
same,peptide microarray binding signal,"[1]; peptide region: H3 11-23, peptide modifications: H3R17me2a H3K18me3, binder concentration: 500 nM",0.0186 ± 0.0037
same,peptide microarray binding signal,"[2]; peptide region: H3 11-23, peptide modifications: H3R17me2a H3K18me3, binder concentration: 10 nM",0.0148 ± 0.0037
same,peptide microarray binding signal,"[2]; peptide region: H3 11-23, peptide modifications: H3R17me2a H3K18me3, binder concentration: 100 nM",0.0224 ± 0.0093
same,peptide microarray binding signal,[3]; [13],0.284 ± 0.098
same,peptide microarray binding signal,[3]; [14],0.305 ± 0.1
same,peptide microarray binding signal,[4]; [13],0.0475 ± 0.015
same,peptide microarray binding signal,[4]; [14],0.0213 ± 0.0043
TGGKAPRKQLATK [H3 11-23 T G G K A P Rme2a Kme2 Q L A T K],peptide microarray binding signal,"[1]; peptide region: H3 11-23, peptide modifications: H3R17me2a H3K18me2, binder concentration: 50 nM",0.00937 ± 0.0035
same,peptide microarray binding signal,"[1]; peptide region: H3 11-23, peptide modifications: H3R17me2a H3K18me2, binder concentration: 500 nM",0.011 ± 0.00034
same,peptide microarray binding signal,"[2]; peptide region: H3 11-23, peptide modifications: H3R17me2a H3K18me2, binder concentration: 10 nM",0.0112 ± 0.0018
same,peptide microarray binding signal,"[2]; peptide region: H3 11-23, peptide modifications: H3R17me2a H3K18me2, binder concentration: 100 nM",0.0143 ± 0.00077
same,peptide microarray binding signal,[3]; [15],0.00423 ± 0.00094
same,peptide microarray binding signal,[3]; [16],0.0032 ± 0.00019
same,peptide microarray binding signal,[4]; [15],0.00186 ± 6.1e-05
same,peptide microarray binding signal,[4]; [16],0.001787 ± 1.7e-05
LATKAARKSAPAT [H3 20-32 L A T K A A R K S A P A T],peptide microarray binding signal,"[1]; peptide region: H3 20-32, binder concentration: 50 nM",0.00505 ± 0.00047
same,peptide microarray binding signal,"[1]; peptide region: H3 20-32, binder concentration: 500 nM",0.00533 ± 9e-05
same,peptide microarray binding signal,"[2]; peptide region: H3 20-32, binder concentration: 10 nM",0.00806 ± 9.3e-05
same,peptide microarray binding signal,"[2]; peptide region: H3 20-32, binder concentration: 100 nM",0.0106 ± 0.00016
same,peptide microarray binding signal,[3]; [17],0.00249 ± 7e-05
same,peptide microarray binding signal,[3]; [18],0.00262 ± 4e-05
same,peptide microarray binding signal,[4]; [17],0.000982 ± 2.1e-05
same,peptide microarray binding signal,[4]; [18],0.00167
TGGKAPRKQLATK [H3 11-23 T G G K A P Rme2a Kme Q L A T K],peptide microarray binding signal,"[1]; peptide region: H3 11-23, peptide modifications: H3R17me2a H3K18me1, binder concentration: 50 nM",0.0073 ± 0.00016
same,peptide microarray binding signal,"[1]; peptide region: H3 11-23, peptide modifications: H3R17me2a H3K18me1, binder concentration: 500 nM",0.0126 ± 0.0004
same,peptide microarray binding signal,"[2]; peptide region: H3 11-23, peptide modifications: H3R17me2a H3K18me1, binder concentration: 10 nM",0.00949 ± 0.00068
same,peptide microarray binding signal,"[2]; peptide region: H3 11-23, peptide modifications: H3R17me2a H3K18me1, binder concentration: 100 nM",0.0322 ± 0.008
same,peptide microarray binding signal,[3]; [19],0.00823 ± 0.0013
same,peptide microarray binding signal,[3]; [20],0.00496 ± 0.00085
same,peptide microarray binding signal,[4]; [19],0.00281 ± 0.00028
same,peptide microarray binding signal,[4]; [20],0.00173 ± 1.7e-05
LATKAARKSAPAT [H3 20-32 L A T Kac A A R Kme2 S A P A T],peptide microarray binding signal,"[1]; peptide region: H3 20-32, peptide modifications: H3K23ac H3K27me2, binder concentration: 50 nM",0.00426 ± 0.0002
same,peptide microarray binding signal,"[1]; peptide region: H3 20-32, peptide modifications: H3K23ac H3K27me2, binder concentration: 500 nM",0.00929 ± 0.0011
same,peptide microarray binding signal,"[2]; peptide region: H3 20-32, peptide modifications: H3K23ac H3K27me2, binder concentration: 10 nM",0.0152 ± 0.0015
same,peptide microarray binding signal,"[2]; peptide region: H3 20-32, peptide modifications: H3K23ac H3K27me2, binder concentration: 100 nM",0.0206 ± 0.00053
same,peptide microarray binding signal,[3]; [21],0.00765 ± 0.0019
same,peptide microarray binding signal,[3]; [22],0.00719 ± 0.00029
same,peptide microarray binding signal,[4]; [21],0.00344 ± 0.001
same,peptide microarray binding signal,[4]; [22],0.00329 ± 0.00032
LATKAARKSAPAT [H3 20-32 L A T Kme A A R Kme2 S A P A T],peptide microarray binding signal,"[1]; peptide region: H3 20-32, peptide modifications: H3K23me1 H3K27me2, binder concentration: 50 nM",0.00395 ± 5.6e-05
same,peptide microarray binding signal,"[1]; peptide region: H3 20-32, peptide modifications: H3K23me1 H3K27me2, binder concentration: 500 nM",0.002619 ± 2.1e-05
same,peptide microarray binding signal,"[2]; peptide region: H3 20-32, peptide modifications: H3K23me1 H3K27me2, binder concentration: 10 nM",0.00537 ± 9.5e-05
same,peptide microarray binding signal,"[2]; peptide region: H3 20-32, peptide modifications: H3K23me1 H3K27me2, binder concentration: 100 nM",0.00539 ± 7.3e-05
same,peptide microarray binding signal,[3]; [23],0.00217 ± 0.00021
same,peptide microarray binding signal,[3]; [24],0.00331 ± 4.7e-05
same,peptide microarray binding signal,[4]; [23],0.0018 ± 6.4e-05
same,peptide microarray binding signal,[4]; [24],0.00161 ± 3.1e-05
